Screen size: about 69,000 compounds; about 8,600 (12%) showed an effect of 50% or more. This is one part of a sample in which strong results are shown more often than they occur.
The compounds below were run on Plasmodium berghei (assay: Screen against P. berghei liver stage (PbLuc), transformed with Luciferase, at 10uM). Details: tested at 10 uM.
Assay type: functional, HepG2
CCCc1nc(CN2CCOC(Cn3cncn3)C2)cs1 (stereo unspecified) was tested, and the INHIBITION was 5.9%.
For c1ccc(CN2CCN(Cc3cscn3)CC2)cc1, the INHIBITION was 19.4%.
Work on Cc1cc(S(=O)(=O)N(CCO)C2CC2)ccc1F yielded an INHIBITION of 26.1%.
Cc1nc(CNCc2ccc(N3CCC(CO)CC3)nc2)cs1 showed an INHIBITION of -11.6%.
With Nc1cc(C(=O)N2CCCC(C(=O)CCc3ccccc3)C2)ccn1 (stereo unspecified) the INHIBITION was 49.3%.
Work on CCN1CCOCC12CCN(C(=O)Cc1cccs1)CC2 yielded an INHIBITION of 23.3%.
In the case of CCOc1ccc(Cl)c(C(=O)N2CCN(c3ccncc3)CC2)n1, the INHIBITION is reported as 10%.
Work on Cc1csc(C(=O)N2CCC(S(C)(=O)=O)C2)c1 (stereo unspecified) yielded an INHIBITION of 12.3%.
Work on O=c1c(NCCc2ccc(O)cc2)c(NCc2ccco2)c1=O yielded an INHIBITION of 45.7%.
With CN(C)C(=O)c1cnc2n1CCN(Cc1cccc(C#N)c1)C2 the INHIBITION was 33.4%.
In the case of O=C(CCc1nc(C2CC2)no1)c1ccc(F)c(F)c1, the INHIBITION is reported as -2.43%.
With O=C(c1cnn2cccnc12)N1CCCC(n2ccnc2)C1 (stereo unspecified) the INHIBITION was 2.3%.
Cc1cnc(N2C[C@@H]3CN(Cc4ccco4)CCC[C@]3(C(=O)O)C2)nc1 showed an INHIBITION of 15.3%.
CCN1CCC(CC(=O)NC[C@H]2CCc3ccccc3O2)CC1 was tested, and the INHIBITION was 39.9%.
In the case of N#Cc1ccc(CS(=O)(=O)NC(=O)c2ccc(C#N)cc2)cc1, the INHIBITION is reported as -6.52%.
With CCN(Cc1ccccn1)Cc1cc(Cl)ccc1OC the INHIBITION was 39.1%.
With Cc1cc(NCCc2nnc(N)s2)nc(-c2ccccc2)n1 the INHIBITION was -13.3%.
CNc1nc(C)c(C(=O)N2CCCCC2CCN2CCOCC2)s1 (stereo unspecified) was tested, and the INHIBITION was 13.6%.
Cc1nc[nH]c1-c1c(-c2ccccc2)ncn1C1CCNC1 (stereo unspecified) showed an INHIBITION of 31.3%.
COCCOCC(=O)N1CCC(O)(c2ccc3nc(C)ccc3c2)CC1 gave an INHIBITION of -18.5%.
Compound CN(Cc1cccc(-n2cccn2)c1)Cc1c[nH]cn1 has an INHIBITION of 35.05%.
COc1ccc(OCc2cc(C(=O)N3CCCCO3)n[nH]2)c(Cl)c1 gave an INHIBITION of -9.42%.
Work on O=C(NCc1nnc2n1CCC2)c1cn(-c2ccccc2)nn1 yielded an INHIBITION of 13.6%.
For CC(C)n1nc(CN2CCCCC2)c2c1CN(C(=O)c1ccno1)C2, the INHIBITION was 26.5%.
COCC(=O)N1CCC2(CC1)C(=O)N(Cc1cccnc1)CCN2C showed an INHIBITION of 43.2%.
Work on Cn1ccnc1C(=O)N1CCOC(Cc2ccccc2Cl)C1 (stereo unspecified) yielded an INHIBITION of 41.2%.
Cn1ncc(N2CCN(Cc3ccc(S(C)(=O)=O)cc3)CC2)cc1=O was tested, and the INHIBITION was 27.6%.
With Cc1cccc(C2(NC(=O)CCN3C(=O)CCC3=O)CCCC2)c1 the INHIBITION was 28.7%.
O=C(NC1CCCC1)c1cnn2c(-c3ccco3)ccnc12 gave an INHIBITION of -16.4%.
In the case of Cc1nc(CSCCC(=O)Nc2cccc(N3CCNC3=O)c2)cs1, the INHIBITION is reported as -24.6%.
With COC1COC2(CCN(C(=O)c3cnc(C)cn3)CC2)C1 (stereo unspecified) the INHIBITION was -21.7%.
CCc1cc(=O)n(CC(=O)N2CCC(C)CC2)c(-c2ccccc2)n1 showed an INHIBITION of 57.3%.
With COc1ccc(S(=O)(=O)NC(=O)C(C)OC)c(OC)c1 (stereo unspecified) the INHIBITION was 33%.
In the case of c1cnc(NCc2cncc3c2CCN(Cc2cccs2)C3)nc1, the INHIBITION is reported as -38.7%.
CC(=O)N1CCCC(c2ccc(C(N)=O)cn2)C1 (stereo unspecified) showed an INHIBITION of 40%.
With Cc1nccn1[C@@H]1CC[C@@H](N(C)S(=O)(=O)c2cccc(F)c2)[C@H]1O the INHIBITION was 16.96%.
CC(Cn1cccn1)NC(=O)NCc1ccc(S(C)(=O)=O)cc1 (stereo unspecified) showed an INHIBITION of 19.5%.
For Cc1ccsc1CNC(=O)c1ccc(N2CCNC2=O)cc1, the INHIBITION was 25.2%.
With CCC(NC(=O)NCc1cccc(N(C)C)n1)c1cccs1 (stereo unspecified) the INHIBITION was -6.46%.
Cc1nc(C)n(CC2CCCN2Cc2nnc(-c3ccco3)o2)n1 (stereo unspecified) gave an INHIBITION of 50%.
In the case of O=C(CSc1nccc(-c2ccc3c(c2)OCO3)n1)N1CCOCC1, the INHIBITION is reported as -47.8%.
CCCN1CCN(c2nc(N)nc3c2nc(C)n3C)CC1 showed an INHIBITION of 13.1%.
Compound CN(Cc1ccccc1CNC(=O)C1CNC(=O)N1)C1CCCCC1 (stereo unspecified) has an INHIBITION of 57.7%.
Compound Cc1nccn1-c1ccc(NC(=O)C2CCCN2CC2CC2)cc1 (stereo unspecified) has an INHIBITION of 55.4%.
Work on CCNC(=O)C1(Cc2cc(-c3ccccc3)no2)CCCN(C)C1 (stereo unspecified) yielded an INHIBITION of 10.9%.
CCc1nc(C2CCCN(C(=O)NC(C)C)C2)no1 (stereo unspecified) gave an INHIBITION of 13.6%.
Compound O=C(NCCC1=CCCCC1)NC1CCCc2c1cnn2CCO (stereo unspecified) has an INHIBITION of 62%.
Compound COc1cc(CNc2cc(-c3ccoc3C)nn2CCO)ccc1F has an INHIBITION of 38.3%.
In the case of COc1ccc(C(=O)n2nc(C)c(C)c2C)cc1, the INHIBITION is reported as 30.7%.
With NC(=O)CCSc1ccccc1NCc1ccc(Cl)s1 the INHIBITION was 75.7%.
Compound O=C(CC1CCCC1)NCCn1ccc(-c2ccncc2)n1 has an INHIBITION of 36.3%.
CN(C)S(=O)(=O)NCc1cccnc1Oc1ccccc1F was tested, and the INHIBITION was 5.46%.
Cn1c(N2CCOCC2)nc2cc(C(=O)NCC(F)(F)F)ccc21 showed an INHIBITION of 20.9%.
Cn1ncnc1CNc1ccccc1C(=O)NC(C)(C)C showed an INHIBITION of 1.2%.
CN(C)c1cccc(C(=O)N2CCCC2c2ncc3c(n2)CCNC3)c1 (stereo unspecified) gave an INHIBITION of -16.7%.
With CN1CCc2[nH]cnc2C12CCN(Cc1ccc3nsnc3c1)CC2 the INHIBITION was 33.4%.
CCOc1ccc(C(=O)N(C)C)cc1NC(=O)c1ccsc1 showed an INHIBITION of -20.7%.
O=C(NCc1ccco1)[C@H]1COC[C@H]2CN(Cc3ccccn3)C[C@H]21 showed an INHIBITION of 15.9%.
CCC(=O)Nc1ncn(Cc2cccnc2)n1 showed an INHIBITION of 61.2%.
Compound CC(=O)Nc1nc(CN(C)C2CCCN(c3cccnn3)C2)cs1 (stereo unspecified) has an INHIBITION of 31.2%.
Nc1nc(N)c2c(n1)OC1(CCN(C(=O)CC3CCNCC3)CC1)C2 was tested, and the INHIBITION was -13.13%.
CC/C=C(\C)CN1CCC(CNC(=O)c2c[nH]c(=O)c(Cl)c2)C1 (stereo unspecified) showed an INHIBITION of 63.8%.
With Cc1csc(CN2CCC(C(=O)O)(n3ccc(-c4ccco4)n3)CC2)n1 the INHIBITION was 51.3%.
For CC(NC(=O)Nc1nccs1)c1cccnc1 (stereo unspecified), the INHIBITION was 54.8%.
Work on O=C(c1coc(COc2ccccc2F)n1)N1CCCO1 yielded an INHIBITION of -4.235%.
Work on Cc1nn(C)c(C)c1C1CCCN1Cc1nnc(C2CC2)n1C (stereo unspecified) yielded an INHIBITION of 50.5%.
For CC(CC(=O)NCCNS(C)(=O)=O)C1CCCCC1 (stereo unspecified), the INHIBITION was 44.5%.
Work on CN(C)CCOCc1nnc2n1CCN(Cc1ccco1)CC2 yielded an INHIBITION of 16.4%.
In the case of CCn1ccnc1CN1CCN(C(C)C(=O)N2CCCCCC2)CC1 (stereo unspecified), the INHIBITION is reported as 30.6%.
COCCN1CCC2(CC1)CN(C(C)=O)c1ccc(C)cc12 showed an INHIBITION of -33%.
O=C(Nc1ccc2c(c1)OCO2)N1CCN(CCn2cccn2)CC1 gave an INHIBITION of 42.8%.
Work on Cc1nccn1[C@@H]1CC[C@@H](NC(=O)Cn2c(C)nc3ccccc32)[C@H]1O yielded an INHIBITION of 23.9%.
Compound CCn1cnnc1CCNc1nc(C)cc(C)c1C#N has an INHIBITION of 32.775%.
Work on c1cnn(CC2CCCCN2c2ncnc3ccsc23)c1 (stereo unspecified) yielded an INHIBITION of 14.75%.
COc1cccc(OC)c1OCCN1C(=O)CCNC1=O gave an INHIBITION of 25.8%.
Work on Cc1nc(CNC(C)c2ccc(S(=O)(=O)N(C)C)cc2)no1 (stereo unspecified) yielded an INHIBITION of 45.7%.
O=C1NCCN1C1CCCN(Cc2nnc(-c3ccc(F)cc3)o2)C1 (stereo unspecified) showed an INHIBITION of 20.1%.
Cc1cccc(-c2nc(CN3CCc4cncnc4C3)no2)c1 gave an INHIBITION of -12.2%.
COc1cccc(CN(C)Cc2nc(C(C)C)no2)c1 showed an INHIBITION of 61.9%.
Work on CNC(=O)COc1c(F)cc(Br)cc1C(C)=O yielded an INHIBITION of 9.04%.
Compound Cc1nn(COc2cccc(F)c2)c(C)c1NC(=O)C1CC1 has an INHIBITION of 46.6%.
With O=C(O)CC(NC(=O)CCCc1cccs1)c1ccc(F)cc1 (stereo unspecified) the INHIBITION was 18.4%.
CN1CCN(S(=O)(=O)c2ccccc2)Cc2cccnc21 showed an INHIBITION of 14.9%.
Cc1ccc([C@]2(O)CC[C@H]3CN(Cc4cccc(F)c4F)C[C@H]32)nc1 gave an INHIBITION of 15.9%.
CC(=O)N(C)Cc1ccccc1NC(=O)c1ccccc1C was tested, and the INHIBITION was -19.55%.
With Cc1nc(N2CCCC2)ncc1-c1cc(O)n2ncnc2n1 the INHIBITION was 16.8%.
CC(Cn1cc(Br)cn1)C(=O)Nc1ccn(C)n1 (stereo unspecified) gave an INHIBITION of 15.7%.
O=C(NCC1CC1)c1cc2c(s1)CCN2c1ncccn1 gave an INHIBITION of 75.6%.
CCc1cc(N2CCC(n3cc(C(=O)NCC(C)C)nn3)CC2)ncn1 gave an INHIBITION of 71.4%.
Cc1nc2c(N(C)Cc3ccnn3C)nc(N)nc2n1C gave an INHIBITION of 32.3%.
For CC(C)(C)NC(=O)N1CCC(Oc2ccc(C(F)(F)F)cn2)CC1, the INHIBITION was 86.3%.
With COc1ccc(C[C@H]2CN(Cc3ccoc3)CC[C@@H]2OC)cc1 the INHIBITION was 58.3%.
CC(=O)Nc1nc(C(=O)N2CCCC2Cn2cccn2)cs1 (stereo unspecified) gave an INHIBITION of 37.3%.
CN(C)CCN1C(=O)CCC12CCN(Cc1cccs1)CC2 gave an INHIBITION of 29.7%.
Cc1csc(C2(NC(=O)NCCN3CCOCC3)CCCC2)n1 was tested, and the INHIBITION was 64.5%.
O=C(NC1CCN(c2cc(-n3ccnc3)ncn2)CC1)c1ccncc1 gave an INHIBITION of 69.1%.
For CC(=O)N(Cc1noc(C2CC2)n1)C1CCN(Cc2cccnc2)C1 (stereo unspecified), the INHIBITION was 25.7%.
Compound CC(C)S(=O)(=O)CCN1CCc2c(ncn2C2CC2)C1 has an INHIBITION of 67.1%.
O=C(NCC1CC1)c1cc(Br)cnc1N1CCCCC1 was tested, and the INHIBITION was 16.4%.
Compound Cc1cc(NC2CCCN(Cc3ccc(F)cc3)C2)n2nc(C)cc2n1 (stereo unspecified) has an INHIBITION of 67.3%.
With Cc1noc(C)c1C(=O)N1CCCN(Cc2cscn2)CC1 the INHIBITION was 9.64%.
With CCS(=O)(=O)N1CC[C@@H]2[C@H](CC1)N(CC(C)C)CCS2(=O)=O the INHIBITION was -34.6%.
Compound CC(C)(C)CC(=O)NCCn1ccc(-c2ccncc2)n1 has an INHIBITION of -4.99%.
Work on Cc1cnc(CCNC(=O)NCCc2ccc(O)cc2)s1 yielded an INHIBITION of 42.8%.
COc1cccc(CC(=O)NCc2cnc(C)nc2C2CCCN2C)c1 (stereo unspecified) gave an INHIBITION of 36.7%.
Compound Cc1nc(N2CCCN(c3ncccn3)CC2)c2cnn(C)c2n1 has an INHIBITION of -9.29%.
CC(C)N1CCC2(CCN(C(=O)c3cccnc3)CC2)C1 was tested, and the INHIBITION was 15.4%.
For c1ccc(O[C@@H]2CN(Cc3nccs3)[C@@H]3CCCO[C@@H]32)nc1, the INHIBITION was 27.6%.
CNC(=O)[C@H]1C[C@H]2OCC[C@H]2N(Cc2cccc3ccccc23)C1 gave an INHIBITION of -6.32%.
With CC(C)C(N)C1=NC(=C2N=CN=N2)NO1 (stereo unspecified) the INHIBITION was 8.11%.
With COCC(C)NC(=O)N1CCN(S(C)(=O)=O)CC1 (stereo unspecified) the INHIBITION was 5.91%.
